From PubChem BioAssay (NCATS)
Inconclusive results are not listed. A call without a number means that no potency is given here. Activity calls are given as the source filed them. Calls come from the whole dose curve; as a rule, active = well fitted inhibition curve with a large enough effect; inconclusive = small, poorly fitted or top-dose-only effect; inactive = no such curve, though single readings can be large or run the other way. *1 amine or outer side, *2 acyl side, *3 side chain or, on linkers, in order; H or OH if unused. Where a SMILES comes first, the peptide text is derived from it. Bridges are numbered along the chain shown (N, C = ends). [ ]: non-standard residue; d: D form. The star is where a group is joined. pTerphenylCO(4''-OnC5H11) = CCCCCOc1ccc(-c2ccc(-c3ccc(C(=O)*)cc3)cc2)cc1; Orn(4R-OH,5R-OH) = O=C([C@H](C[C@@H](O)[C@@H](O)N[*:3])N[*:1])[*:2]; hTyr(3S-OH,4S-OH) = N[C@H](C(=O)O)[C@H](O)[C@@H](O)c1ccc(O)cc1; Pro(3S-OH,4S-Me) = C[C@H]1CN[C@H](C(=O)O)[C@H]1O; Hyp = O=C(O)[C@@H]1C[C@@H](O)CN1

Experiments:
[1] = tested on: Zika virus NS2B-NS3 protease (unlinked complex); assay: Primary screen GU Rhodamine qHTS for Zika virus inhibitors: Unlinked NS2B-NS3 protease assay (AID 1347159); note: nearly all actives have a fitted effect of over 60% in size
Procedure, shortened: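 Compounds, tested up to 114 microM, were incubated for 15 minutes with 25 nM unlinked NS2B-NS3 protease at pH 8.0. Cleavage of 1.5 microM Rhodamine110 substrate was then followed by fluorescence for 15 minutes.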

[2] = tested on: Zika virus NS2B-NS3 protease (linked construct); assay: Primary screen NINDS Rhodamine qHTS for Zika virus inhibitors (AID 1347160); note: nearly all actives have a fitted effect of over 55% in size
Procedure, shortened: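 Percent inhibition, normalized to uninhibited and enzyme-free controls, is fitted to a 4-parameter Hill equation. Fluorescence change comes from a 15-min cleavage of 1.5 microM bis-peptide Rhodamine110 substrate by 25 nM linked NS2B-NS3 at room temperature.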
Potency is the fitted concentration of half-maximal effect.

Row | SMILES | Potency [1] | Potency [2]
1 | C=C[C@H](/C=C\c1ccc(O)cc1)c1ccc(O)cc1 | inactive | inactive
2 | CCNC(=O)C#Cc1ccc2c(C(=Nc3ccc(CN(C)C)cc3)c3ccccc3)c(O)[nH]c2c1 | inactive | inactive
3 | COc1ccc2c(c1O[C@H]1CCNC1)CCC2 | inactive | inactive
4 | Cc1cnc(-c2ccccc2C(C)C)nc1NCc1ccc(-n2ccnn2)cc1 | inactive | inactive
5 | COC(=O)CC(O)CC(O)/C=C/c1c(C)ccc2c1C(OC(C)=O)CC(C)C2 (stereo not drawn) | inactive | inactive
6 | COc1c2c(c(C)c3c1C(=O)OC3)O[C@@]1(C)C[C@@H](OC(C)=O)[C@]34O[C@](OC)(CC[C@]3(C)[C@H]1C2)OC4(C)C | inactive | inactive
7 | C[C@H](Nc1ncnc2nc[nH]c12)c1cc2cccc(Cl)c2c(=O)n1-c1ccccc1 | inactive | inactive
8 | CC(=O)OC1CC(C)(C(=O)O)CC2C3=CC(=O)C4C5(C)CCC(OC6OC(C(=O)O)C(O)C(O)C6OC6OC(C(=O)O)C(O)C(O)C6O)C(C)(C)C5CCC4(C)C3(C)CCC12C (stereo not drawn) | inactive | inactive
9 | C=CC(=O)Nc1ccc(CN2C(=O)N(c3cc(OC)cc(OC)c3)Cc3cnc(Nc4ccc(N5CCN(C)CC5)cc4)nc32)cc1 | inactive | inactive
10 | CC1(C)CCC2(C(=O)OC3OC(COC4OC(CO)C(O)C(O)C4O)C(O)C(O)C3O)CCC3(C)C(=CCC4C5(C)CCC(OC6OCC(O)C(O)C6O)C(C)(C)C5CCC43C)C2C1O (stereo not drawn) | inactive | inactive
11 | CCN1CCN(Cc2ccc(NC(=O)c3ccc(C)c(Oc4ncnc5[nH]c(C)cc45)c3)cc2C(F)(F)F)CC1 | inactive | inactive
12 | CCNC(=O)N1CCCN(c2ccc(C(=O)NCCc3ccc(Cl)cc3Cl)cc2NC(=O)c2cccc(Cl)c2)CC1 | inactive | inactive
13 | N#CSc1cc(SC#N)c(N)nc1N | inactive | inactive
14 | C[C@H]1CC[C@@]2(OC1)O[C@H]1CC3[C@@H]4CC[C@@H]5C[C@@H](O[C@@H]6O[C@H](CO)[C@@H](O[C@@H]7O[C@@H](C)[C@H](O)[C@@H](O)[C@H]7O)[C@H](O)[C@H]6O[C@@H]6O[C@H](CO)[C@@H](O)[C@H](O)[C@H]6O)CC[C@]5(C)C4CC[C@]3(C)[C@H]1[C@@H]2C (stereo partly drawn) | inactive | inactive
15 | Cc1cccc(-c2[nH]ncc2-c2ccnc3ccccc23)n1 | inactive | inactive
16 | Nc1ncnc2c1c(-c1ccc(Oc3ccccc3)cc1)nn2[C@@H]1CCCNC1 | inactive | inactive
17 | CCCN(CCc1ccsc1)C1CCc2c(O)cccc2C1 (stereo not drawn) | inactive | inactive
18 | COC1=CC(=O)C[C@@H](C)[C@@]12Oc1c(Cl)c(OC)cc(OC)c1C2=O | inactive | inactive
19 | C[C@@H]1O[C@@H](O[C@H]2[C@H](O[C@H]3CC[C@@]4(C)C(CC[C@]5(C)C4C=C[C@]46OC[C@@]7(CCC(C)(C)C[C@H]74)[C@@H](O[C@@H]4O[C@@H](C)[C@H](O)[C@@H](O)[C@H]4O)C[C@]65C)[C@]3(C)CO)O[C@H](CO)[C@@H](O)[C@@H]2O[C@@H]2O[C@H](CO)[C@@H](O)[C@H](O)[C@H]2O)[C@H](O)[C@H](O)[C@H]1O (stereo partly drawn) | inactive | inactive
20 | COc1cc(N2CCC(N)CC2)ccc1Nc1ncc(Cl)c(-c2c[nH]c3ccccc23)n1 | inactive | inactive
21 | Fc1ccc(N2CCCCC2)c(NC(=S)c2ccncc2)c1 | inactive | inactive
22 | COc1ccc(S(=O)(=O)n2cnc3cc(C)c(C)cc32)cc1 | inactive | inactive

Row | SMILES | Potency [1] | Potency [2]
23 | O=c1ccc2ccc(OCCCCN3CCN(c4cccc5sccc45)CC3)cc2[nH]1 | inactive | inactive
24 | COc1cc([C@H]2O[C@H](c3cc(OC)c4c(c3)OCO4)[C@H](C)[C@H]2C)cc(OC)c1OC | inactive | inactive
25 | Cc1nc2ccc(-n3ncc(C(=O)c4cc5ccccc5[nH]4)c3N)cc2[nH]1 | inactive | inactive
26 | CCOC(=O)C1(CCOc2ccccc2)CCN(Cc2ccc(O)c(Cl)c2)CC1 | inactive | inactive
27 | C=C1CC[C@@H]2[C@](C)(CO)[C@H](O)CC[C@@]2(C)[C@@H]1CC(=O)C1=CCOC1=O | inactive | inactive
28 | O=C(Nc1ccc(C(F)(F)F)cn1)N1CCN(c2ncccc2C(F)(F)F)CC1 | inactive | inactive
29 | CCC(=O)N1CCOc2c(cc(-c3ccc(OC)c(OC)c3)cc2OC[C@H]2CCCN(C)C2)C1 | inactive | inactive
30 | CC(=O)O[C@H]1C[C@@](O)(C(C)C)[C@@H]2[C@@H](OC(=O)c3ccc(O)cc3)CC(C)=CC[C@@]12C | inactive | inactive
31 | Fc1ccc(-n2cc(CCCCN3CCC4(CC3)OCc3ccccc34)c3ccccc32)cc1 | inactive | inactive
32 | CO[C@H]1[C@@H](O)[C@H](O[C@H]2CC[C@@]3(C)C(CCC4C3CC[C@]35COC6(COC(=O)C6)C3CCC45O)C2)O[C@@H](C)[C@@H]1OC1OC(CO)C(OC2OC(CO)C(O)C(O)C2O)C(O)C1O (stereo partly drawn) | inactive | inactive
33 | N#Cc1cc(-c2ccnc(Nc3ccc(N4CCOCC4)cc3)n2)ccc1OC1CCOCC1 | inactive | inactive
34 | CC1(C)C2CCC(CO[C@@H]3O[C@H](CO[C@@H]4OC[C@](O)(CO)[C@H]4O)[C@@H](O)[C@H](O)[C@H]3O)C1C2 (stereo partly drawn) | inactive | inactive
35 | C/C1=C/CCC2=CC(OC2=O)C(C)(C)/C=C/C1=O (stereo not drawn) | inactive | inactive
36 | COc1cc(-c2nc(N[C@H](CO)Cc3ccccc3)ccc2C(=O)NCCOc2ccccc2)cc(OC)c1OC | inactive | inactive
37 | Cn1c(CO)c(-c2ccccc2)c2cc([N+](=O)[O-])ccc21 | inactive | inactive
38 | CC(C)(C)NC(=O)[C@H]1CC[C@H]2[C@@H]3CC[C@H]4NC(=O)CC[C@]4(C)[C@H]3CC[C@]12C | inactive | inactive
39 | CCCCOC(=O)NS(=O)(=O)c1sc(CC(C)C)cc1-c1ccc(Cn2ccnc2)cc1 | 31.6 µM (active) | inactive
40 | O=C(NCCCn1ccnc1)c1cc(-c2ccco2)on1 | inactive | inactive
41 | Cc1ccc(F)cc1S(=O)(=O)N[C@@H]1CCN(Cc2ccc(OC(C)C)cc2)C1 | inactive | inactive
42 | O[C@@](Cc1ncc(CC2(C(F)(F)F)CC2)[nH]1)(c1ccc(-n2cccn2)cc1)C(F)(F)F | inactive | inactive
43 | CC(=O)NC(C)c1cnc(-c2cnc(Oc3ccc(OC(C)C)cc3)s2)s1 (stereo not drawn) | inactive | inactive
44 | C=C1C(=O)O[C@@H]2[C@H]1CC(=O)[C@H](C)[C@@](O)(C(=O)/C=C/C)[C@H]2OC(=O)C(C)CC (stereo partly drawn) | inactive | inactive

Row | SMILES | Potency [1] | Potency [2]
45 | O=C(NC[C@H]1CN(c2ccc(N3CCOCC3=O)cc2)C(=O)O1)c1ccc(Cl)s1 | inactive | inactive
46 | CN1CCN(c2ccc(OC(F)(F)F)c(Nc3ncc4c(n3)-c3c(c(C(N)=O)nn3CCO)CC4)c2)CC1 | inactive | inactive
47 | CCCCCOc1ccc(-c2ccc(-c3ccc(C(=O)N[C@H]4C[C@@H](O)[C@@H](O)NC(=O)[C@@H]5[C@@H](O)[C@@H](C)CN5C(=O)[C@H]([C@@H](C)O)NC(=O)[C@H]([C@H](O)[C@@H](O)c5ccc(O)cc5)NC(=O)[C@@H]5C[C@@H](O)CN5C(=O)[C@H]([C@@H](C)O)NC4=O)cc3)cc2)cc1 ({pTerphenylCO(4''-OnC5H11)}-[Orn(4R-OH,5R-OH)]T[Hyp][hTyr(3S-OH,4S-OH)]T[Pro(3S-OH,4S-Me)]; lactam 1-C) | 31.6 µM (active) | inactive
48 | COc1ccccc1-c1ccc(-c2cn(C(=O)N3CCCCC3Cc3ccccc3)nn2)cc1 (stereo not drawn) | inactive | inactive
49 | CC(=O)O[C@@H]1C[C@@]2(C)C(CC[C@]3(C)C2CC=C2C4CC(C)(C)CC[C@]4(C(=O)O)CC[C@]23C)C(C)(C)[C@H]1O (stereo partly drawn) | 7.08 µM (active) | 11.2 µM (active)
50 | COC(=O)c1ccc2c(c1)[nH]c1ncnc(NCCCN3CCCCC3)c12 | inactive | inactive
51 | C[C@@H](N[C@H]1CCCC[C@@H]1NC(=O)c1ccc(Cl)cc1)c1cccc2ccccc12 | inactive | inactive
52 | COc1cccc(CN(C(=O)CC(C)(C)C)[C@H]2C[C@H](C(=O)N3CCNCC3)N(Cc3ccc4c(c3)OCO4)C2)c1 | inactive | inactive
53 | C=C1C(=O)O[C@@H]2[C@H]1CC[C@H](C)C(CCC(=O)O)C2(C)O (stereo partly drawn) | inactive | inactive
54 | N#CC(CCCN1CCC(O)(c2ccc(Cl)cc2)CC1)(c1ccccc1)c1ccccc1 | inactive | inactive
55 | Nc1nc2c(c(N3CC[C@@H](N)C3)n1)CCCc1ccccc1-2 | inactive | inactive
56 | Cc1cc2c(c(=O)o1)C=C1CC[C@H]([C@H](C)Cn3cnc(=N)c4[nH]cnc43)C[C@@H]1O2 | inactive | inactive
57 | Cc1ccc(-c2ncccn2)c(C(=O)N2C[C@H](COc3ccc(F)cn3)CC[C@H]2C)c1 | inactive | inactive
58 | C=CCCN1CCC2(CC1)CN(C(=O)c1c(F)cccc1F)c1ccc(Cl)cc12 | inactive | inactive
59 | C=CC(C)(O)CC/C=C(/C)COC(=O)C(C)C1CCC(C)(C=C)O1 (stereo not drawn) | inactive | inactive
60 | O=C(Nc1ccccc1C(=O)Nc1ccc(CCO)cc1)c1ccc([N+](=O)[O-])cc1 | inactive | inactive
61 | Oc1ccc(-c2cnc3ccc(NCc4ccco4)nn23)cc1 | inactive | inactive
62 | COc1ccc2c(c1)C(C(=O)N(Cc1ccc(N(C)C)cc1)c1ccc(C(C)C)cc1)CCC2 (stereo not drawn) | inactive | inactive
63 | C=C1CC[C@@H](O)[C@]2(C)C[C@H]3OC(=O)C(=C)[C@H]3CC12 (stereo partly drawn) | inactive | inactive
64 | C/C1=C\CCC2=CC(OC2=O)C(C)(C)/C=C/C1=O (stereo not drawn) | inactive | inactive
